According to the supplement of paper PMC10849652:
About 7,900 targets were measured; listed, in parts, are those with a hit and a random draw of the rest. About 0.6% of all pairs of compound and target were hits.

Experiments:
Assay in all cases: log2 fold change, soluble protein after heating vs DMSO (PISA); higher = thermal stabilisation; K562 cells, 10 uM, 30 min; active = over 0.2 and 3.5 SD of the protein, either way, in both replicates (recomputed)
[1] = compound: COC1=CC=C(C=C1)CN2C=CC3=C2C=C(C=C3)C(=O)NO
Outline: (§1)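 Thermal stability values are relative to control samples and come from duplicates. They are expressed as log2 fold changes. For measurement, K562 cells (2×10^6 cells/mL) received 10 μM compound for 30 min, and aliquots were heated for 3 min over 48°C-58°C, pooled, and extracted at 4°C in PBS with 0.5% NP-40. Soluble protein, the supernatant after 21,000xg for 90 min, was quantified by TMTpro 16plex LC-MS/MS with equalised channel sums.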

[2] = compound: CON(C)C(=O)N1N=C(c2cc(F)ccc2F)S[C@@]1(CCCN)c1ccccc1 [filanesib]
Outline: as §1

[3] = compound: CO[C@H]1C[C@@H]2CC[C@@H](C)[C@@](O)(O2)C(=O)C(=O)N2CCCC[C@H]2C(=O)O[C@H]([C@H](C)C[C@@H]2CC[C@H](n3cnnn3)[C@H](OC)C2)CC(=O)[C@H](C)/C=C(\C)[C@@H](O)[C@@H](OC)C(=O)[C@H](C)C[C@H](C)/C=C/C=C/C=C/1C [zotarolimus]
Outline: as §1

[4] = compound: COc1cc(C(=O)O)ccc1NC(=O)[C@@H]1N[C@@H](CC(C)(C)C)[C@](C#N)(c2ccc(Cl)cc2F)[C@H]1c1cccc(Cl)c1F [idasanutlin]
Outline: as §1

[5] = compound: COc1cc(Nc2ncc3c(n2)-c2ccc(Cl)cc2C(c2c(F)cccc2OC)=NC3)ccc1C(=O)O [alisertib]
Outline: as §1

[6] = compound: COc1cc2nc(-c3cc(F)ccc3O)nc(N[C@@H]3CNC[C@H]3C(C)(C)O)c2cc1OC
Outline: as §1

[7] = compound: COc1cc2ncnc(Nc3ccc(F)c(Cl)c3)c2cc1OCCCN1CCOCC1 [gefitinib]
Outline: as §1

[8] = compound: COc1cccc2cc(-c3nc([C@H]4CC[C@H](C(=O)O)CC4)n4ncnc(N)c34)[nH]c12
Outline: as §1

[9] = compound: CS(=O)(=O)CCNCc1ccc(-c2ccc3ncnc(Nc4ccc(OCc5cccc(F)c5)c(Cl)c4)c3c2)o1 [lapatinib]
Outline: as §1

[10] = compound: CS(=O)(=O)N1CCN(Cc2cc3nc(-c4cccc5[nH]ncc45)nc(N4CCOCC4)c3s2)CC1 [pictilisib]
Outline: as §1

[11] = compound: CS(=O)(=O)c1ccc(-c2cnc(N)c(C(=O)Nc3ccccc3)n2)cc1
Outline: as §1

[12] = compound: C[C@@H](Oc1cc(-c2cnn(C3CCNCC3)c2)cnc1N)c1c(Cl)ccc(F)c1Cl [crizotinib]
Outline: as §1

[13] = compound: C[C@@H]1COCCN1C2=NC(=NC(=C2)C3(CC3)S(=O)(=O)C)C4=C5C=CNC5=CC=C4
Outline: as §1

[14] = compound: C[C@H](C1=CC=C(C=C1)C(=O)NC2=C3C=CNC3=NC=C2)N
Outline: as §1

[15] = compound: C[C@H](Nc1ncnc2nc[nH]c12)c1cc2cccc(Cl)c2c(=O)n1-c1ccccc1 [duvelisib]
Outline: as §1

[16] = compound: Cc1cc(Nc2cc(CN3CCOCC3)c3nc(C)c(Cc4ccc(Cl)cc4F)n3n2)n[nH]1 [gandotinib]
Outline: as §1

[17] = compound: Cc1cc(Nc2cc(N3CCN(C)CC3)nc(Sc3ccc(NC(=O)C4CC4)cc3)n2)n[nH]1 [tozasertib]
Outline: as §1

[18] = compound: Cc1cc(SCc2sc(-c3ccc(C(F)(F)F)cc3)nc2C)ccc1OCC(=O)O
Outline: as §1

[19] = compound: Cc1ccc(-n2nc(C(C)(C)C)cc2NC(=O)Nc2ccc(OCCN3CCOCC3)c3ccccc23)cc1 [doramapimod]
Outline: as §1

[20] = compound: Cc1ccc(C(=O)N(CCCN)[C@@H](c2nc3cc(Cl)ccc3c(=O)n2Cc2ccccc2)C(C)C)cc1 [ispinesib]
Outline: as §1

Measured: log2 fold change

HIP1 (UniProt O00291)
inactive: [1] 0.022 | [2] -0.026 | [3] 0.017 | [4] -0.003 | [5] -0.269 | [6] 0.029 | [7] 0.016 | [8] 0.047 | [9] 0.059 | [10] 0 | [11] 0.054 | [12] -0.131 | [13] 0.035 | [14] -0.002 | [15] 0.085 | [16] 0.029 | [17] -0.086 | [18] 0.027 | [19] 0 | [20] -0.033

HRAS (UniProt P01112)
Sequence of UniProt P01112 (P01112 whole entry, looked up): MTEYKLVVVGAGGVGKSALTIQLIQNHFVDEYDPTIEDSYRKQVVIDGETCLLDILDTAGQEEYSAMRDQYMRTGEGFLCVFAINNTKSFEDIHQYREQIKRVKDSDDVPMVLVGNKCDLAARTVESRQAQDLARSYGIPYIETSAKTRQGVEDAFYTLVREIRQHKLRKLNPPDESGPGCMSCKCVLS
inactive: [1] 0.008 | [2] -0.023 | [3] -0.049 | [4] 0.075 | [5] -0.157 | [6] -0.044 | [7] 0.021 | [8] -0.015 | [9] 0.076 | [10] 0.012 | [11] -0.064 | [12] 0.18 | [13] -0.129 | [14] -0.057 | [15] -0.025 | [16] 0.068 | [17] -0.149 | [18] -0.077 | [19] -0.032 | [20] 0.22

GBF1 (UniProt Q92538)
Sequence of UniProt Q92538 (Q92538 whole entry, looked up): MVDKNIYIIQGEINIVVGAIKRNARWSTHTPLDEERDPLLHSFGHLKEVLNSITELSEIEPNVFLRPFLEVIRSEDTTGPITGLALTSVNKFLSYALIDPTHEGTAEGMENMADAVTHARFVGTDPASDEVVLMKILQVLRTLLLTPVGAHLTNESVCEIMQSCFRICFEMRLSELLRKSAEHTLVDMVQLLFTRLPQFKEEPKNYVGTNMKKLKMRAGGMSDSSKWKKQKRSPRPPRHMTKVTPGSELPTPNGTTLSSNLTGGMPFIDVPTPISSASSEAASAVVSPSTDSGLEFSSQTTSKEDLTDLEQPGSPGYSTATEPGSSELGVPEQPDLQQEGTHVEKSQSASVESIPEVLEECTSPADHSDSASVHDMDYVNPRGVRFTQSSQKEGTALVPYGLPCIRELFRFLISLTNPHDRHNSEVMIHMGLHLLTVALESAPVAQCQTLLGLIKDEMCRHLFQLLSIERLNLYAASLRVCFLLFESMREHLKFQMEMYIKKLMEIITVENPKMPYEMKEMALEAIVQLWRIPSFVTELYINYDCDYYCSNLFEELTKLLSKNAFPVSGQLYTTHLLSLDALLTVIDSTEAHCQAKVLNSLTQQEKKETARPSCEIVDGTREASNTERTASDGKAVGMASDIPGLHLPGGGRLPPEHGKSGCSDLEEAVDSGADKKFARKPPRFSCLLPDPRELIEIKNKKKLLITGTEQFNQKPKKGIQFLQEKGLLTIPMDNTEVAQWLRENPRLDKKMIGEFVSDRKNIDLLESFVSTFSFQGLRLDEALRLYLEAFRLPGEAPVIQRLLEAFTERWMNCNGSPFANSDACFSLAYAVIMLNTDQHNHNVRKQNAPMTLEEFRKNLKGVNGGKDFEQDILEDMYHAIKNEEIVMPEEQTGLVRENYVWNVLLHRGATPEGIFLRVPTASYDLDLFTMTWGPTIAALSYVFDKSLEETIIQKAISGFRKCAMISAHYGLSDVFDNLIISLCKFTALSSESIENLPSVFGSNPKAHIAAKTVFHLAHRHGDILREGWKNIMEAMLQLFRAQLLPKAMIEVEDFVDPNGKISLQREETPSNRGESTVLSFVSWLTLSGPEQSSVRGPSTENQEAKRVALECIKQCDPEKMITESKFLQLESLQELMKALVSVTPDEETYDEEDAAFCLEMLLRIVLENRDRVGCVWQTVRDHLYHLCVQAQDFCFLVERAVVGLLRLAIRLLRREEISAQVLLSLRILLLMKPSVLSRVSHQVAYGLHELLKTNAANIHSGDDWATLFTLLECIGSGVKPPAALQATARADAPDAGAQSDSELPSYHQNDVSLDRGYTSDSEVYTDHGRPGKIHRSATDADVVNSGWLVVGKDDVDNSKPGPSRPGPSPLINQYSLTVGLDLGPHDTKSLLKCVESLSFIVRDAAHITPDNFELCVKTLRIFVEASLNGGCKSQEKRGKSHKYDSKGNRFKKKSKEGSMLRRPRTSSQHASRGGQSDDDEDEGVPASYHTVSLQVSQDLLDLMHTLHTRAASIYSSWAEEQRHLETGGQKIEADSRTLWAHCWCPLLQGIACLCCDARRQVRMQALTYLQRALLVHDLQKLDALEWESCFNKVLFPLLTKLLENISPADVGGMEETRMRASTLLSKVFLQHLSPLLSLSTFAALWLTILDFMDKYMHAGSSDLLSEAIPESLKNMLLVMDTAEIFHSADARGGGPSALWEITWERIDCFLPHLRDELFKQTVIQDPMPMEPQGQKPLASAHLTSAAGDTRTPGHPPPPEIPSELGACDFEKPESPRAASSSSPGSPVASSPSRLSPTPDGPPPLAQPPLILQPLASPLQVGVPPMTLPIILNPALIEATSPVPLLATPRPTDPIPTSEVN
inactive: [1] -0.005 | [2] 0.038 | [3] 0.008 | [4] -0.037 | [5] -0.013 | [6] 0.025 | [7] -0.012 | [8] -0.054 | [9] -0.036 | [10] -0.036 | [11] -0.032 | [12] -0.131 | [13] 0.023 | [14] 0.08 | [15] -0.028 | [16] -0.197 | [17] 0.039 | [18] 0.041 | [19] 0.059 | [20] 0.012

GTF2A2 (UniProt P52657)
Sequence of UniProt P52657 (P52657 whole entry, looked up): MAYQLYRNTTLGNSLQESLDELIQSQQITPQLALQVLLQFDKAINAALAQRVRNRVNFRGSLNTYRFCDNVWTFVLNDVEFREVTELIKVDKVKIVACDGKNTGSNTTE
inactive: [1] -0.067 | [2] -0.043 | [3] -0.006 | [4] -0.036 | [5] 0.018 | [6] 0.044 | [7] -0.028 | [8] 0.032 | [9] -0.042 | [10] 0.041 | [11] 0.022 | [12] 0.11 | [13] 0.102 | [14] 0.015 | [15] 0.067 | [16] -0.005 | [17] 0.031 | [18] -0.076 | [19] -0.034 | [20] 0.023

FARS2 (UniProt O95363)
Sequence of UniProt O95363 (O95363 whole entry, looked up): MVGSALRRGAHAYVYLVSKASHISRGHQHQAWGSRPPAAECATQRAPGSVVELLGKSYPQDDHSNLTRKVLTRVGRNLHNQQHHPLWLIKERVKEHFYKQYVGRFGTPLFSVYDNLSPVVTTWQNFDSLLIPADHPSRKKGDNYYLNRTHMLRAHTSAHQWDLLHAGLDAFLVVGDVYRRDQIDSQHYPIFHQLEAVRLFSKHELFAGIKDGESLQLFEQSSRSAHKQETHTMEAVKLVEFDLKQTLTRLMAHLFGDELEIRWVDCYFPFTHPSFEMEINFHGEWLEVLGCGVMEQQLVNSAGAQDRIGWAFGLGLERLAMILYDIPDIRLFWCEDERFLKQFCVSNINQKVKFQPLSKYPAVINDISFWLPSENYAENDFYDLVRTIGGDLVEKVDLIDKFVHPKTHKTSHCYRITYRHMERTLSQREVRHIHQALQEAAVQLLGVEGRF
inactive: [1] -0.171 | [2] -0.122 | [3] -0.049 | [4] -0.076 | [5] 0.137 | [6] 0.033 | [7] -0.114 | [8] 0.113 | [9] -0.061 | [10] 0.071 | [11] 0.004 | [12] -0.043 | [13] 0.088 | [14] 0.041 | [15] 0.073 | [16] -0.021 | [17] 0.045 | [18] 0.06 | [19] -0.023 | [20] -0.157

GTF3C5 isoform 3 (UniProt Q9Y5Q8)
Sequence of UniProt Q9Y5Q8 (Q9Y5Q8 whole entry, looked up): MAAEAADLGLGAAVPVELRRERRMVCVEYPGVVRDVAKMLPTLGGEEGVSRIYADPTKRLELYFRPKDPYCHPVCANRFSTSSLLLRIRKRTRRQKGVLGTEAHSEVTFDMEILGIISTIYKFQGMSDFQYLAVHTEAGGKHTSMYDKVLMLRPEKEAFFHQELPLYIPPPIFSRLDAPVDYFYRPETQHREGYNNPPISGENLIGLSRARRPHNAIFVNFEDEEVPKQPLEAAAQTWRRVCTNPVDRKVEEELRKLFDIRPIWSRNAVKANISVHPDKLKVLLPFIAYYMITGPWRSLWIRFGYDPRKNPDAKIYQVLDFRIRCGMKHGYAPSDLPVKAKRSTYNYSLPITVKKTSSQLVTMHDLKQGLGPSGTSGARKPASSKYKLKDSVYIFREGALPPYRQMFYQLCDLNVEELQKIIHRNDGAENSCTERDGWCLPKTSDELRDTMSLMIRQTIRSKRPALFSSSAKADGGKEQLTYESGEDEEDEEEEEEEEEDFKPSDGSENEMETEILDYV
inactive: [1] -0.115 | [2] -0.039 | [3] 0.116 | [4] -0.068 | [5] 0.064 | [6] 0.024 | [7] -0.003 | [8] -0.034 | [9] 0.13 | [10] -0.148 | [11] 0.01 | [12] 0.17 | [13] 0.016 | [14] 0.158 | [15] -0.106 | [16] 0.043 | [17] 0.063 | [18] 0.034 | [19] 0.095 | [20] -0.248

HMG20A (UniProt Q9NP66)
Sequence of UniProt Q9NP66 (Q9NP66 whole entry, looked up): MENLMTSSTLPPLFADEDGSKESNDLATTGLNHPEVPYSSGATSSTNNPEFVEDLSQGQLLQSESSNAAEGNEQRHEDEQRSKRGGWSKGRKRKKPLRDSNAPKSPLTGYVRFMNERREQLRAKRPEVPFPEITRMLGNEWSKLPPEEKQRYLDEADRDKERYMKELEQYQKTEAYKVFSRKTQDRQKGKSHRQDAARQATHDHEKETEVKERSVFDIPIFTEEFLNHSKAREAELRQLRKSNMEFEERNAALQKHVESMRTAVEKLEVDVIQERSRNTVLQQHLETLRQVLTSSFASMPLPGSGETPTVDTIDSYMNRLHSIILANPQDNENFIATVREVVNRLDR
inactive: [1] -0.045 | [2] 0.05 | [3] 0.078 | [4] -0.21 | [5] -0.016 | [6] 0.147 | [7] 0.065 | [8] -0.021 | [9] -0.088 | [10] 0.145 | [11] -0.042 | [12] 0.07 | [13] -0.018 | [14] -0.199 | [15] 0 | [16] 0.104 | [17] -0.035 | [18] -0.087 | [19] 0.071 | [20] 0.352

FBXO3 (UniProt Q9UK99)
Sequence of UniProt Q9UK99 (Q9UK99 whole entry, looked up): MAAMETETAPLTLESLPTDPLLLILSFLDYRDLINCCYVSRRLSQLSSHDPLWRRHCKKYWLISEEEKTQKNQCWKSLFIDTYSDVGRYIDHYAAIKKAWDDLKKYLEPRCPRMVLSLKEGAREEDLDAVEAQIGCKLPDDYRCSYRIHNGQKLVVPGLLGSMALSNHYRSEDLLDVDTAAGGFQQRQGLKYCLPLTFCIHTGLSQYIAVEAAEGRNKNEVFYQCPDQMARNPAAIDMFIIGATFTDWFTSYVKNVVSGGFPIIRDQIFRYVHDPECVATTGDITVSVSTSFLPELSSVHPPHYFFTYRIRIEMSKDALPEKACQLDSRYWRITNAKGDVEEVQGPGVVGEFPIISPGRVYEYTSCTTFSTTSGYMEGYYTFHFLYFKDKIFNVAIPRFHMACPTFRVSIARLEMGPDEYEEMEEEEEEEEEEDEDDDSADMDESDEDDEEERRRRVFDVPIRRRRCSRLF
inactive: [1] 0.011 | [2] -0.053 | [3] -0.022 | [4] 0.032 | [5] -0.071 | [6] -0.013 | [7] 0.011 | [8] 0.025 | [9] 0.028 | [10] -0.023 | [11] 0.055 | [12] 0.005 | [13] -0.095 | [14] 0.008 | [15] -0.025 | [16] -0.112 | [17] -0.046 | [18] -0.025 | [19] -0.003 | [20] 0.082

GAGE12F (UniProt P0CL80)
Sequence of UniProt P0CL80 (P0CL80 whole entry, looked up): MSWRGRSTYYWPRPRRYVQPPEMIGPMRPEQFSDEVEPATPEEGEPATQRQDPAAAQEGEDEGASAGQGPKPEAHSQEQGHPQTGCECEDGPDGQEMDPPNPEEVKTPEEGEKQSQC
inactive: [1] -0.007 | [2] 0.02 | [3] -0.054 | [4] 0.055 | [5] -0.312 | [6] -0.02 | [7] -0.03 | [8] 0.123 | [9] -0.028 | [10] 0.108 | [11] 0.019 | [12] 0.034 | [13] 0.092 | [14] 0.081 | [15] 0.039 | [16] 0.072 | [17] 0.006 | [18] 0.03 | [19] 0.043 | [20] 0.009

GALNT2 (UniProt Q10471)
Sequence of UniProt Q10471 (Q10471 whole entry, looked up): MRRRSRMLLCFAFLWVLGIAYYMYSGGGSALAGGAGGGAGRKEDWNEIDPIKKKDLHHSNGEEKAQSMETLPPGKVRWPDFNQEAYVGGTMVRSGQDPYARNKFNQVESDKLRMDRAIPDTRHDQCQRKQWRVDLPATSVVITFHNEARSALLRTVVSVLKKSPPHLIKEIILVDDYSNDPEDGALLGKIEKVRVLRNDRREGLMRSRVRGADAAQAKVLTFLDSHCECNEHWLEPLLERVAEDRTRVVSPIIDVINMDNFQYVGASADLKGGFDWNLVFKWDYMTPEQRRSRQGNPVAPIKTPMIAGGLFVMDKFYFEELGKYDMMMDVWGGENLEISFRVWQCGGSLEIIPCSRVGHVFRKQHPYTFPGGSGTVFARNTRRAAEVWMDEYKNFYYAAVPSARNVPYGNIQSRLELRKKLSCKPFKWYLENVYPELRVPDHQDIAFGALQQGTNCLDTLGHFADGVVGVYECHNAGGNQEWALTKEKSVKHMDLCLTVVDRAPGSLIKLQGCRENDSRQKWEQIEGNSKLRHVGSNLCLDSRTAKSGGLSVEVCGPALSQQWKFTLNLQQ
inactive: [1] 0.018 | [2] -0.025 | [3] 0.043 | [4] -0.065 | [5] -0.03 | [6] -0.042 | [7] 0.059 | [8] -0.012 | [9] 0.036 | [10] -0.01 | [11] 0.056 | [12] -0.005 | [13] 0.093 | [14] -0.015 | [15] 0.05 | [16] -0.024 | [17] -0.065 | [18] 0.022 | [19] -0.001 | [20] 0.034

GTF2H3 (UniProt Q13889)
Sequence of UniProt Q13889 (Q13889 whole entry, looked up): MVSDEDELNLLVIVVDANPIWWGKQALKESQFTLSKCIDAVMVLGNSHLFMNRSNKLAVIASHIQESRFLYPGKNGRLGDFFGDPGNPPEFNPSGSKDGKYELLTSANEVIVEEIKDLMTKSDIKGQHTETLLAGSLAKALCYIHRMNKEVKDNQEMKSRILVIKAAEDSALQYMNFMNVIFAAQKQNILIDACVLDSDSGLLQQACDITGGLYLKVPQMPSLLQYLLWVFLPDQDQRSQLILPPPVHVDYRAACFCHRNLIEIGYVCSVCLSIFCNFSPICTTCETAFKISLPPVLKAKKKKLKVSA
inactive: [1] -0.031 | [2] 0.062 | [3] -0.04 | [4] -0.077 | [5] -0.155 | [6] 0.016 | [7] 0 | [8] 0.041 | [9] 0.056 | [10] -0.089 | [11] 0.061 | [12] 0.049 | [13] -0.012 | [14] -0.003 | [15] -0.047 | [16] -0.012 | [17] -0.031 | [18] -0.2 | [19] 0.021 | [20] 0.023
